Experimental data taken from PubChem BioAssay (EPA / NIEHS).
Inconclusive results are not listed. Activity calls are given as the source filed them. The calls were made as follows: active = hit-call score of the fitted dose curve at least 0.9, where 1 is the maximum; inconclusive = response in the unintended direction; inactive = score below 0.9.

Assays:
[1] = Tanguay_ZF_120hpf_MORT_legacy: (Legacy) Oregon State University Tanguay Lab 120 Hour Post-fertilization zebrafish Assay for Mortality (AID 2283633)
Summary of the method: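 Mortality endpoint from a multiplexed whole-embryo zebrafish screen. Dechorionated wild-type embryos received compound at 6 hpf and remained under static exposure at 28C until 120 hpf, with death noted as a present/absent call.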

[2] = Tanguay_ZF_120hpf_YSE_legacy: (Legacy) Oregon State University Tanguay Lab 120 Hour Post-fertilization zebrafish Assay for Yolk Sac Edema (AID 2283634)
Summary of the method: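 Readout: presence or absence of yolk sac edema at 120 hpf, fitted upward against DMSO controls. Exposure ran statically from 6 hpf in dechorionated embryos kept at 28C.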

[3] = Tanguay_ZF_120hpf_AXIS_legacy: (Legacy) Oregon State University Tanguay Lab 120 Hour Post-fertilization zebrafish Assay for Body Axis Malformation (AID 2283635)
Summary of the method: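 Static 6–120 hpf chemical exposure of dechorionated wild-type 5D zebrafish, one per well at 28C; morphology endpoint scored binary at 120 hpf relative to DMSO control.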

[4] = Tanguay_ZF_120hpf_EYE_legacy: (Legacy) Oregon State University Tanguay Lab 120 Hour Post-fertilization zebrafish Assay for Eye Malformation (AID 2283636);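 also: binary presence or absence of eye malformation scored by brightfield in 120 hpf larvae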
Summary of the method: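 Dechorionated wild-type Tropical 5D zebrafish embryos were exposed statically from 6 hpf, one per well, to 120 hpf at 28C in sealed, foil-covered plates with 0.64% DMSO. Eye malformation was scored present/absent by brightfield microscopy against DMSO controls.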

[5] = Tanguay_ZF_120hpf_SNOU_legacy: (Legacy) Oregon State University Tanguay Lab 120 Hour Post-fertilization zebrafish Assay for Snout Malformation (AID 2283637)
Summary of the method: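 Tropical 5D wild-type zebrafish embryos, dechorionated with pronase at 4 hpf, were exposed singly from 6 hpf to 120 hpf statically at 28C in 0.64% DMSO. Snout malformation was scored present/absent by brightfield microscopy, fitted against DMSO.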

[6] = Tanguay_ZF_120hpf_JAW_legacy: (Legacy) Oregon State University Tanguay Lab 120 Hour Post-fertilization zebrafish Assay for Jaw Malformation (AID 2283638)
Summary of the method: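 Static waterborne exposure of dechorionated wild-type (Tropical 5D) zebrafish from 6 to 120 hpf at 28C, 0.64% DMSO vehicle; 5uM trimethyltin chloride served as positive control. Jaw morphology recorded as binary at 120 hpf.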

[7] = Tanguay_ZF_120hpf_OTIC_legacy: (Legacy) Oregon State University Tanguay Lab 120 Hour Post-fertilization zebrafish Assay for Otic Vesicle Malformation (AID 2283639)
Summary of the method: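 Embryos from 5D wild-type adults exposed in plates; DMSO 0.64% v/v final. Sealed, light-protected, 28C, static to 120 hpf. Otic vesicle malformation recorded as binary endpoint; gain-of-signal fitted vs DMSO.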

[8] = Tanguay_ZF_120hpf_PE_legacy: (Legacy) Oregon State University Tanguay Lab 120 Hour Post-fertilization zebrafish Assay for Pericardial Edema (AID 2283640)
Summary of the method: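 Read-out is the presence or absence of pericardial edema at 120 hpf under brightfield, with gain of signal fitted against DMSO controls. Larvae (5D wild-type) were statically exposed at 28C with 0.64% final DMSO.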

[9] = Tanguay_ZF_120hpf_BRAI_legacy: (Legacy) Oregon State University Tanguay Lab 120 Hour Post-fertilization zebrafish Assay for Brain Malformation (AID 2283641)
Summary of the method: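 Brain malformation in Tropical 5D zebrafish was recorded as a binary endpoint after static compound exposure from early development to 120 hpf at 28C. Activity was analysed against DMSO as negative control.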

[10] = Tanguay_ZF_120hpf_SOMI_legacy: (Legacy) Oregon State University Tanguay Lab 120 Hour Post-fertilization zebrafish Assay for Somite Malformation (AID 2283647)
Summary of the method: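 5D WT zebrafish; chorion removed 4 hpf; 1 embryo/well from 6 hpf; static exposure to 120 hpf, 28C, 0.64% DMSO final. Endpoint: somite malformation, binary, brightfield. Mortality excluded.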

Measured: outcome

O=C(O)c1ccc([N+](=O)[O-])cc1
inactive: [1] | [2] | [3] | [4] | [5] | [6] | [7] | [8] | [9] | [10]
